Data on 3 compounds can be found in PubChem BioAssay (NCATS).

The structures appear in SMILES notation. Results filed as inconclusive are left out. Values without a mark were called inactive. Calls come from the whole dose curve; as a rule, active = well fitted inhibition curve with a large enough effect; inconclusive = small, poorly fitted or top-dose-only effect; inactive = flat fitted curve, though single readings scatter.
% is set by controls: 0 for no effect and ±100 for the full control effect.

Sequence of Calcium and integrin-binding protein 1 (Homo sapiens) (Q99828 whole entry, looked up): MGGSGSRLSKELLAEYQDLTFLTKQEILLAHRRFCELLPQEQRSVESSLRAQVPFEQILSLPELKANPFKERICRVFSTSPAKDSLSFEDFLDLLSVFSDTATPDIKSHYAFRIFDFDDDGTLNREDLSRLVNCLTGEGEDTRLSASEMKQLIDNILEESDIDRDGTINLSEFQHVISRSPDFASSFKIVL

The experiment deals with Calcium and integrin-binding protein 1 (Homo sapiens) (UniProt Q99828). Kind of experiment: Primary qHTS for Identification of Calcium Integrin Binding Protein 1 (CIB1) Competitor (AID 1508620).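 Note: GST tagged CIB1 binding a fluorescein labelled alphaIIb integrin peptide tracer; top concentration of the series differs between compounds.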 The settings on record: CIB1-GST / FITC-alphaIIb peptide fluorescence polarization; series mostly up to 114 µM; activity change, negative = inhibition: at the top concentration. In a few lines:
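Fluorescence polarization competition: CIB1-GST (1 uM final) preincubated with compound 15 min at room temperature, then FITC-labeled alphaIIb peptide (100 nM final) added for another 15 min. Polarization read at Ex 480/Em 540.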
For orientation: qHTS replaces the single test concentration by a dilution series.
On to `Cc1c(P(=S)(c2ccccc2)c2ccccc2)[n+]2ccccc2n1CCCCc1ccccc1`, for which the “activity change, negative = inhibition” value was 3.71%. The same measure for `O=C1CCc2cc(S(=O)(=O)NCc3ccccc3)ccc2N1`: 1.14%; for `Cn1c2cc(C#N)sc2c2cnn(Cc3ccc(F)cc3)c(=O)c21`: 1.78%.
